Laboratory results published in PubChem BioAssay (NCATS).
Results filed as inconclusive are left out. Entries that show only a call come without a potency. Calls of active or inactive are those of the source. Calls follow the shape of the dose curve; as a rule, active = well fitted curve in the direction sought with a large enough effect; inconclusive = small, poorly fitted or top-dose-only effect, or another doubt; inactive = no such curve, though single readings can be large; an effect the other way counts as inactive or inconclusive.

Assays:
[1] = qHTS of pediatric cancer cell lines to identify multiple opportunities for drug repurposing: Primary screen for BT-12 cells (AID 1347101); also: nearly all actives have a fitted effect of over 25% in size; also: potency is read from the fitted curve at half-maximal effect
How it was run: (§1)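 Cells (500-1,000/well) rested 5 h, then received compounds for 48 h; metabolically active cells were measured by CellTiter-Glo luminescence. Final concentrations spanned up to 46 µM (MIPE, 11-point) or 0.59 nM-46 µM (NPC, 8-point) in primary screens, 11-point in follow-ups.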

[2] = qHTS of pediatric cancer cell lines to identify multiple opportunities for drug repurposing: Primary screen for Rh18 cells (AID 1347102); also: nearly all actives have a fitted effect of over 65% in size; also: potency is read from the fitted curve at half-maximal effect
How it was run: (§2)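 Cells (500-1,000/well) in growth media were settled 5 h at 37 degrees C, then given compounds for 48 h. Viability was read as CellTiter-Glo luminescence. Primary runs used MIPE at 11 points (0.78 nM-46 µM) and NPC at 8 points (0.59 nM-46 µM); follow-ups used 11 points.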

[3] = qHTS of pediatric cancer cell lines to identify multiple opportunities for drug repurposing: Primary screen for MG 63 (6-TG R) cells (AID 1347105); also: nearly all actives have a fitted effect of over 50% in size; also: potency is read from the fitted curve at half-maximal effect
How it was run: (§3)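 Phenotypic viability qHTS, 48 h compound exposure, CellTiter-Glo luminescence read-out; multi-concentration dosing so that potency and efficacy derive directly from the primary screen's curves.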

[4] = qHTS of pediatric cancer cell lines to identify multiple opportunities for drug repurposing: Primary screen for control Hh wild type fibroblast cells (AID 1347106);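 also: series mostly up to about 46 µM; a drop in luminescence marks cytotoxicity and a rise apparent proliferation; nearly all actives have a fitted effect of over 55% in size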
How it was run: as §2

[5] = qHTS of pediatric cancer cell lines to identify multiple opportunities for drug repurposing: Confirmatory screen for NB1643 cells (AID 1347109); also: nearly all actives have a fitted effect of over 45% in size
How it was run: as §2

[6] = qHTS of pediatric cancer cell lines to identify multiple opportunities for drug repurposing: Confirmatory screen for A673 cells (AID 1347110);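 also: cells exposed to compound for 48 h before the viability read; nearly all actives have a fitted effect of over 65% in size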; also: potency is read from the fitted curve at half-maximal effect
How it was run: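 A673 cells at 500-1,000 cells/well were dosed 5 h after plating, in dilution series up to 46 uM final; primary runs used 8 or 11 points and confirmatory runs used 11 points. Viability was read by CellTiter-Glo luminescence after 48 h, against DMSO and 2.3 uM bortezomib controls.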

[7] = qHTS of pediatric cancer cell lines to identify multiple opportunities for drug repurposing: Confirmatory screen for SK-N-MC cells (AID 1347111);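 also: cells exposed to compound for 48 h before the readout; nearly all actives have a fitted effect of over 70% in size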; also: potency is read from the fitted curve at half-maximal effect
How it was run: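 Metabolically active cells were quantified by ATP-dependent luminescence (CellTiter-Glo, 15 min at room temperature) following 48 h treatment. Cells had been plated at 500-1,000 per well and settled for 5 h beforehand.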

[8] = qHTS of pediatric cancer cell lines to identify multiple opportunities for drug repurposing: Confirmatory screen for LAN-5 cells (AID 1347113); also: nearly all actives have a fitted effect of over 65% in size
How it was run: as §2

[9] = qHTS of pediatric cancer cell lines to identify multiple opportunities for drug repurposing: Confirmatory screen for DAOY cells (AID 1347114); also: nearly all actives have a fitted effect of over 65% in size
How it was run: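 Viability measured as metabolically active cells via CellTiter-Glo luminescence following 48 hours of compound exposure, 11-point dilutions in confirmatory testing. 500-1,000 cells/well plated 5 hours before dosing; controls were DMSO and 2.3 µM bortezomib.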

[10] = qHTS of pediatric cancer cell lines to identify multiple opportunities for drug repurposing: Confirmatory screen for NB-EBc1 cells (AID 1347115);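 also: cells exposed to compound for 48 h before the viability read; nearly all actives have a fitted effect of over 45% in size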
How it was run: as §2

[11] = qHTS of pediatric cancer cell lines to identify multiple opportunities for drug repurposing: Confirmatory screen for BT-37 cells (AID 1347117); also: nearly all actives have a fitted effect of over 55% in size; also: potency is read from the fitted curve at half-maximal effect
How it was run: as §2

[12] = qHTS of pediatric cancer cell lines to identify multiple opportunities for drug repurposing: Confirmatory screen for TC32 cells (AID 1347118); also: potency is read from the fitted curve at half-maximal effect
How it was run: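 qHTS, TC32, 48 h drug treatment, CellTiter-Glo luminescence as a proxy for metabolically active cells; primary top concentration 46 µM (MIPE 11-pt, NPC 8-pt); confirmatory 11-pt.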

[13] = qHTS of pediatric cancer cell lines to identify multiple opportunities for drug repurposing: Confirmatory screen for MG 63 (6-TG R) cells (AID 1347119); also: nearly all actives have a fitted effect of over 55% in size; also: potency is read from the fitted curve at half-maximal effect
How it was run: as §2

[14] = qHTS of pediatric cancer cell lines to identify multiple opportunities for drug repurposing: Primary screen for OHS-50 cells (AID 1347103); also: nearly all actives have a fitted effect of over 40% in size; also: potency is read from the fitted curve at half-maximal effect
How it was run: as §1

[15] = qHTS of pediatric cancer cell lines to identify multiple opportunities for drug repurposing: Primary screen for RD cells (AID 1347104); also: nearly all actives have a fitted effect of over 55% in size; also: potency is read from the fitted curve at half-maximal effect
How it was run: as §3

[16] = qHTS of pediatric cancer cell lines to identify multiple opportunities for drug repurposing: Primary screen for Rh30 cells (AID 1347107); also: nearly all actives have a fitted effect of over 75% in size; also: potency is read from the fitted curve at half-maximal effect
How it was run: as §2

[17] = qHTS of pediatric cancer cell lines to identify multiple opportunities for drug repurposing: Primary screen for Rh41 cells (AID 1347108); also: nearly all actives have a fitted effect of over 70% in size; also: potency is read from the fitted curve at half-maximal effect
How it was run: as §3

[18] = qHTS of pediatric cancer cell lines to identify multiple opportunities for drug repurposing: Confirmatory screen for control Hh wild type fibroblast cells (AID 1347121); also: nearly all actives have a fitted effect of over 70% in size
How it was run: as §2

For `NC(N)=Nc1nc(CSCCC(N)=NS(N)(=O)=O)cs1`, the Potency [1] was “inactive”, the Potency [2] was “inactive” and the Potency [3] was “inactive”. For the same molecule, the Potency [4] was “inactive”, the Potency [5] was “inactive” and the Potency [6] was “inactive”. For the same molecule, the Potency [7] was “inactive”, the Potency [8] was “inactive” and the Potency [9] was “inactive”. The Potency [10] was “inactive”, the Potency [11] was “inactive” and the Potency [12] was “inactive”. The Potency [13] was “inactive”.

For `CCNC(=O)CCCC=CC[C@@H]1[C@H](C=CC(O)CCc2ccccc2)[C@@H](O)C[C@@H]1O` (stereo partly drawn), the Potency [2] was “inactive”, the Potency [14] was “inactive” and the Potency [15] was “inactive”. The Potency [3] was “inactive”, the Potency [4] was “inactive” and the Potency [16] was “inactive”.

For `Clc1ccc(C2(c3ccc(-c4cn[nH]c4)cc3)CCNCC2)cc1`, the Potency [1] was “inactive”, the Potency [15] was 26.4 µM (active) and the Potency [3] was 5.9 µM (active). The Potency [4] was “inactive”.

For `O=C(Nc1cccc(C(F)(F)F)c1)Nc1cc(S(=O)(=O)NC2CC2)ccc1-c1ccsc1`, the Potency [2] was “inactive”, the Potency [15] was 29.6 µM (active) and the Potency [4] was “inactive”.

In the case of `CN(C)N=Nc1nc[nH]c1C(N)=O`, the Potency [2] is reported as “inactive”, the Potency [15] is reported as “inactive” and the Potency [3] is reported as “inactive”. The Potency [4] was “inactive” and the Potency [17] was “inactive”.

In the case of `Cc1cnc(CNC(=O)c2c(=O)c3ccc(N4CCCN(C)CC4)nc3n3c2sc2ccccc23)cn1`, the Potency [2] is reported as “inactive”, the Potency [14] is reported as “inactive” and the Potency [15] is reported as “inactive”. The Potency [4] was “inactive” and the Potency [17] was “inactive”.

In the case of `Cc1cc(C(C)Nc2ccccc2)c2nc(N3CCOCC3)cc(=O)n2c1` (stereo not drawn), the Potency [1] is reported as “inactive”, the Potency [14] is reported as 24.3 µM (active) and the Potency [4] is reported as “inactive”.

With `COc1ccc(-c2oc3c(CC=C(C)C)c(O)cc(O)c3c(=O)c2O)cc1` the Potency [1] was “inactive”, the Potency [2] was “inactive” and the Potency [4] was “inactive”. For the same molecule, the Potency [17] was 18.7 µM (active).

With `CCCCC(C)(C)[C@H](O)C=C[C@H]1[C@H](O)CC(=O)[C@H]1CC=CCCCC(=O)O` the Potency [2] was “inactive”, the Potency [14] was “inactive” and the Potency [3] was “inactive”. For the same molecule, the Potency [4] was “inactive”.

For `CCCCC[C@H](O)C=C[C@H]1[C@H](O)CC(=O)[C@H]1CCCCCCC(=O)O`, the Potency [2] was “inactive”, the Potency [14] was “inactive” and the Potency [3] was “inactive”. The Potency [4] was “inactive” and the Potency [16] was “inactive”.

With `COc1cc(CNC(=O)CCCCC=CC(C)C)ccc1O` the Potency [1] was “inactive”, the Potency [2] was “inactive” and the Potency [15] was “inactive”. For the same molecule, the Potency [3] was “inactive”, the Potency [4] was “inactive” and the Potency [16] was “inactive”. For the same molecule, the Potency [17] was “inactive”, the Potency [5] was “inactive” and the Potency [8] was “inactive”. The Potency [9] was “inactive”, the Potency [10] was “inactive” and the Potency [11] was “inactive”. The Potency [12] was 3.29 µM (active), the Potency [13] was “inactive” and the Potency [18] was “inactive”.

In the case of `CN(C)CCN(Cc1ccc(Cl)cc1)c1ccccn1`, the Potency [1] is reported as “inactive”, the Potency [2] is reported as “inactive” and the Potency [3] is reported as “inactive”. For the same molecule, the Potency [4] was “inactive” and the Potency [16] was “inactive”.

With `CON(C)C(=O)N1N=C(c2cc(F)ccc2F)S[C@]1(CCCN)c1ccccc1` the Potency [1] was 15.3 µM (active), the Potency [14] was 0.001 µM (active) and the Potency [4] was “inactive”. The Potency [16] was “inactive”, the Potency [6] was 0.0104 µM (active) and the Potency [7] was 0.0093 µM (active). The Potency [11] was 0.0074 µM (active), the Potency [12] was 0.0117 µM (active) and the Potency [13] was 0.0208 µM (active).

With `O=C(NC[C@H](O)CO)c1ccncc1Nc1ccc(I)cc1F` the Potency [2] was 10.5 µM (active), the Potency [14] was “inactive” and the Potency [3] was “inactive”. For the same molecule, the Potency [4] was “inactive” and the Potency [16] was “inactive”.

For `O=C(O)Cc1cccc(OCCCN(Cc2cccc(C(F)(F)F)c2Cl)CC(c2ccccc2)c2ccccc2)c1`, the Potency [1] was 24.3 µM (active), the Potency [14] was 27.3 µM (active) and the Potency [15] was 33.2 µM (active). The Potency [3] was 23.5 µM (active), the Potency [4] was “inactive” and the Potency [16] was 23.5 µM (active). For the same molecule, the Potency [17] was 23.5 µM (active).

In the case of `C=C1[C@H](n2cnc3c(=O)[nH]c(N)nc32)C[C@H](O)[C@H]1CO`, the Potency [2] is reported as “inactive”, the Potency [14] is reported as 8.63 µM (active) and the Potency [4] is reported as “inactive”. For the same molecule, the Potency [16] was “inactive”, the Potency [17] was “inactive” and the Potency [5] was “inactive”. The Potency [6] was “inactive”, the Potency [7] was 7.37 µM (active) and the Potency [8] was “inactive”. For the same molecule, the Potency [9] was “inactive”, the Potency [10] was “inactive” and the Potency [11] was “inactive”. For the same molecule, the Potency [12] was 8.27 µM (active) and the Potency [13] was “inactive”.

In the case of `N=C1SC(=Cc2ccc(-c3ccc4c(c3)C(=O)NC4=O)o2)C(=O)N1c1ccc(Br)cc1`, the Potency [1] is reported as “inactive”, the Potency [2] is reported as “inactive” and the Potency [15] is reported as “inactive”. The Potency [3] was “inactive”, the Potency [4] was “inactive” and the Potency [16] was “inactive”.

With `Cc1nc(NC(=O)N2CCC[C@@H]2C(N)=O)sc1-c1csc(C(C)(C)C)n1` the Potency [2] was 7.43 µM (active), the Potency [14] was 1.72 µM (active) and the Potency [15] was 1.66 µM (active). The Potency [3] was 5.9 µM (active), the Potency [16] was 14.8 µM (active) and the Potency [17] was 11.8 µM (active).

In the case of `CC(=O)NCCC(=O)N[C@@H](CCC(N)=O)C(=O)N[C@@H](CO)C(=O)N[C@@H](CCC(N)=O)C(=O)N[C@@H](CCC(N)=O)C(=O)N[C@H](C(=O)N[C@@H](Cc1ccccc1)C(=O)N[C@]1(C)CCCCCCC=CCCC[C@@](C)(C(=O)N[C@@H](CCC(N)=O)C(=O)N[C@@H](CC(N)=O)C(N)=O)NC(=O)[C@H](CC(C)C)NC(=O)[C@H](CC(C)C)NC(=O)[C@@H](CCCNC(=N)N)NC(=O)[C@H](Cc2c[nH]c3ccccc23)NC(=O)[C@H](CC(C)C)NC(=O)[C@H](CC(N)=O)NC1=O)[C@H](C)O`, the Potency [2] is reported as “inactive”, the Potency [14] is reported as “inactive” and the Potency [3] is reported as “inactive”. For the same molecule, the Potency [4] was “inactive” and the Potency [17] was 18.7 µM (active).

For `COc1c(C)c2c(c(O)c1CC=C(C)CCC(=O)OCCN1CCOCC1)C(=O)OC2`, the Potency [1] was 1.93 µM (active), the Potency [2] was “inactive” and the Potency [16] was “inactive”. For the same molecule, the Potency [17] was “inactive”.
